In PubChem BioAssay AID1159580 (chemical genetic matrix, 2015):
“And” between values parts separate entries of the source, which are not always exact repeats. Equal entries are not always repeated. The whole screen tested about 5,500 compounds, of which about 2,000 (36%) were called active. Roughly 18% stayed inconclusive and do not appear here. Cut-off read from the data, not from the text of the source: active = normalized growth mostly below about 0.91 (no sharp cut-off); inconclusive = no clear call, values can overlap the other calls; inactive = mostly above about 0.92. Some of the results follow.

Assay: chemical genetic growth profiling, strain panel (AID 1159580);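 note: tested at 20 µM; growth read once vehicle control cultures reached saturation at 30 °C; 1 = growth at the plate median or of vehicle wells; lower values mean less growth of the strain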
Conditions: S. cerevisiae deletion strains, growth OD

Measured: normalized growth

CC1(C)C2CC(=O)[C@]3(C)C(CC[C@@]4(C)[C@H](c5ccoc5)OC(=O)[C@H]5O[C@]543)[C@@]2(C)C(=O)C[C@H]1O (stereo not given in full)
inactive: locus YAL013W, strain DEP1, stronger effect = lower value 1.03 | locus YAL021C, strain ccr4, stronger effect = lower value 1.01 | locus YAL026C, strain drs2, stronger effect = lower value 1 | locus YAL030W, strain snc1, stronger effect = lower value 1.01 | locus YBL061C, strain skt5, stronger effect = lower value 1 | locus YBR009C, strain hhf1, stronger effect = lower value 0.992 | locus YBR021W, strain FUR4, stronger effect = lower value 0.995 | locus YBR023C, strain chs3, stronger effect = lower value 1.02 | locus YBR171W, strain sec66, stronger effect = lower value 1.01 | locus YBR229C, strain ROT2, stronger effect = lower value 1 | locus YBR231C, strain swc5, stronger effect = lower value 1 | locus YBR279W, strain paf1, stronger effect = lower value 1.01 | locus YCL011C, strain gbp2, stronger effect = lower value 1.02 | locus YCL016C, strain dcc1, stronger effect = lower value 1.01 | locus YCL029C, strain bik1, stronger effect = lower value 1.01 | locus YCL061C, strain MRC1, stronger effect = lower value 1 | locus YCL069W, strain vba3, stronger effect = lower value 1.01 | locus YCR088W, strain abp1, stronger effect = lower value 1.01 | locus YDL005C, strain med2, stronger effect = lower value 1 | locus YDL035C, strain GPR1, stronger effect = lower value 0.975 | locus YDL040C, strain nat1, stronger effect = lower value 1 | locus YDL074C, strain BRE1, stronger effect = lower value 1.03 | locus YDL101C, strain DUN1, stronger effect = lower value 1.03 | locus YDL185W, strain tfp1, stronger effect = lower value 1.02 | locus YDL192W, strain arf1, stronger effect = lower value 1.01 | locus YDR001C, strain nth1, stronger effect = lower value 1 | locus YDR069C, strain doa4, stronger effect = lower value 0.995 | locus YDR101C, strain arx1, stronger effect = lower value 1 | locus YDR137W, strain rgp1, stronger effect = lower value 1.06 | locus YDR150W, strain NUM1, stronger effect = lower value 1 | locus YDR159W, strain sac3, stronger effect = lower value 1.01 | locus YDR162C, strain NBP2, stronger effect = lower value 0.983 | locus YDR195W, strain ref2 0.977 | locus YDR297W, strain sur2, stronger effect = lower value 1.01 | locus YDR318W, strain mcm21, stronger effect = lower value 1.01 | locus YDR334W, strain swr1, stronger effect = lower value 1.01 | locus YDR335W, strain msn5, stronger effect = lower value 0.999 | locus YDR388W, stronger effect = lower value 1.01 | locus YDR392W, strain spt3, stronger effect = lower value 1.01 | locus YDR502C, strain sam2, stronger effect = lower value 1.02 | locus YEL003W, strain gim4, stronger effect = lower value 1.01 | locus YEL037C, strain rad23, stronger effect = lower value 1 | locus YEL061C, strain CIN8 (second series), stronger effect = lower value 0.996 | locus YEL061C, strain CIN8, stronger effect = lower value 1 | locus YER015W, strain faa2, stronger effect = lower value 0.995 | locus YER016W, strain bim1, stronger effect = lower value 1.01 | locus YER110C, stronger effect = lower value 1.02 | locus YER111C, strain swi4, stronger effect = lower value 1.01 | locus YER155C, strain BEM2 (second series), stronger effect = lower value 1.02 | locus YER155C, strain BEM2, stronger effect = lower value 1 | locus YER167W, strain BCK2, stronger effect = lower value 0.993 | locus YFR010W, strain ubp6, stronger effect = lower value 0.997 | locus YGL078C, strain dbp3, stronger effect = lower value 1.01 | locus YGL086W, strain mad1, stronger effect = lower value 1.01 | locus YGL167C, strain pmr1, stronger effect = lower value 1.01 | locus YGL173C, strain kem1, stronger effect = lower value 1.02 | locus YGL227W, strain vid30, stronger effect = lower value 1.01 | locus YGL240W, strain doc1, stronger effect = lower value 1.03 | locus YGL248W, strain PDE1, stronger effect = lower value 1.03 | locus YGL253W, strain hxk2, stronger effect = lower value 1 | locus YGR078C, strain PAC10, stronger effect = lower value 1.03 | locus YGR135W, strain pre9, stronger effect = lower value 1.01 | locus YGR252W, strain gcn5, stronger effect = lower value 0.993 | locus YHR013C, strain ard1, stronger effect = lower value 1.01 | locus YHR027C, strain rpn1, stronger effect = lower value 1.01 | locus YHR030C, strain SLT2, stronger effect = lower value 0.992 and 1.02 | locus YHR079C, strain IRE1 (second series), stronger effect = lower value 1.02 | locus YHR079C, strain IRE1, stronger effect = lower value 1.02 | locus YHR094C, strain hxt1, stronger effect = lower value 1.02 | locus YHR129C, strain ARP1, stronger effect = lower value 1.01 | locus YHR142W, strain chs7, stronger effect = lower value 0.999 | locus YHR200W, strain rpn10, stronger effect = lower value 1.01 | locus YIL066C, strain RNR3, stronger effect = lower value 0.979 | locus YIL073C, strain SPO22, stronger effect = lower value 1.03 | locus YIL125W, strain kgd1, stronger effect = lower value 1.01 | locus YIR030C, strain dcg1, stronger effect = lower value 1.02 | locus YJL092W, strain hpr5, stronger effect = lower value 1 | locus YJL095W, strain BCK1 (second series), stronger effect = lower value 1.01 | locus YJL095W, strain BCK1, stronger effect = lower value 1.06 and 1.03 | locus YJL115W, strain asf1, stronger effect = lower value 1 | locus YJL129C, strain trk1, stronger effect = lower value 1.03 | locus YJL134W, strain LCB3, stronger effect = lower value 0.999 | locus YJL154C, strain vps35, stronger effect = lower value 1 | locus YJL164C, strain tpk1, stronger effect = lower value 1 | locus YJL166W, strain qcr8, stronger effect = lower value 1.01 | locus YJL168C, strain set2, stronger effect = lower value 1.01 | locus YJL187C, strain SWE1 (second series), stronger effect = lower value 1.05 | locus YJR043C, strain POL32, stronger effect = lower value 0.963 | locus YJR066W, strain TOR1, stronger effect = lower value 0.956 | locus YJR075W, strain HOC1, stronger effect = lower value 1.03 | locus YKL009W, strain mrt4, stronger effect = lower value 1.03 | locus YKL068W, stronger effect = lower value 1.01 | locus YKL085W, strain MDH1 (second series), stronger effect = lower value 1 | locus YKL085W, strain MDH1, stronger effect = lower value 1 | locus YKL160W, strain elf1, stronger effect = lower value 1.01 | locus YKL190W, strain CNB1, stronger effect = lower value 1.01 | locus YKR001C, strain vps1, stronger effect = lower value 1.05 | locus YKR026C, strain gcn3, stronger effect = lower value 1 | locus YKR091W, strain srl3, stronger effect = lower value 1 | locus YLL001W, strain dnm1, stronger effect = lower value 1.01 | locus YLL026W, stronger effect = lower value 1.01 | locus YLL041C, strain sdh2, stronger effect = lower value 0.998 | locus YLR027C, strain aat2, stronger effect = lower value 1.01 | locus YLR039C, strain RIC1, stronger effect = lower value 1.02 | locus YLR058C, strain SHM2, stronger effect = lower value 1.02 | locus YLR102C, strain apc9, stronger effect = lower value 1.02 | locus YLR113W, strain HOG1, stronger effect = lower value 0.981 | locus YLR221C, strain rsa3, stronger effect = lower value 1 | locus YLR258W, strain gsy2, stronger effect = lower value 1.01 | locus YLR262C, strain YPT6 (second series), stronger effect = lower value 0.982 | locus YLR262C, strain YPT6, stronger effect = lower value 1 | locus YLR268W, strain sec22, stronger effect = lower value 1.02 | locus YLR320W, strain mms22, stronger effect = lower value 1.01 | locus YLR330W, strain CHS5, stronger effect = lower value 1 | locus YLR342W, strain FKS1 (second series), stronger effect = lower value 0.988 | locus YLR342W, strain FKS1, stronger effect = lower value 1.01 | locus YLR357W, strain rsc2, stronger effect = lower value 0.994 | locus YLR370C, strain arc18, stronger effect = lower value 0.996 | locus YLR371W, strain rom2, stronger effect = lower value 1.02 | locus YLR384C, strain iki3, stronger effect = lower value 1.01 | locus YLR418C, strain cdc73, stronger effect = lower value 1.03 | locus YML016C, strain PPZ1, stronger effect = lower value 0.997 | locus YML032C, strain rad52, stronger effect = lower value 1.01 | locus YML120C, strain ndi1, stronger effect = lower value 1.01 | locus YML124C, strain tub3, stronger effect = lower value 1.01 | locus YMR058W, strain fet3, stronger effect = lower value 1 | locus YMR078C, strain ctf18, stronger effect = lower value 1.02 | locus YMR125W, strain sto1, stronger effect = lower value 1.02 | locus YMR129W, stronger effect = lower value 1.02 | locus YMR205C, strain PFK2, stronger effect = lower value 1 | locus YMR223W, strain ubp8, stronger effect = lower value 1.01 | locus YMR231W, strain pep5, stronger effect = lower value 1.01 | locus YMR263W, strain SAP30, stronger effect = lower value 1.04 | locus YMR307W, strain GAS1, stronger effect = lower value 1.04 | locus YNL067W, strain RPL9B, stronger effect = lower value 1.05 | locus YNL071W, strain lat1, stronger effect = lower value 1 | locus YNL153C, strain GIM3, stronger effect = lower value 1.04 | locus YNL183C, strain NPR1, stronger effect = lower value 0.962 | locus YNL209W, strain ssb2, stronger effect = lower value 0.997 | locus YNL233W, strain BNI4, stronger effect = lower value 1.04 | locus YNL248C, strain rpa49, stronger effect = lower value 1.02 | locus YNL250W, strain rad50, stronger effect = lower value 1.02 | locus YNL271C, strain bni1, stronger effect = lower value 1.01 | locus YNL298W, strain CLA4, stronger effect = lower value 1.02 | locus YNL307C, strain MCK1, stronger effect = lower value 1.02 | locus YNL322C, strain KRE1 (second series), stronger effect = lower value 1.03 | locus YNR049C, strain mso1, stronger effect = lower value 0.995 | locus YNR052C, strain pop2, stronger effect = lower value 1.02 | locus YOL012C, strain htz1 2.06 | locus YOL147C, strain pex11, stronger effect = lower value 1.02 | locus YOR001W, strain rrp6, stronger effect = lower value 0.995 | locus YOR061W, strain CKA2, stronger effect = lower value 0.999 | locus YOR069W, strain VPS5, stronger effect = lower value 1.01 | locus YOR070C, strain gyp1, stronger effect = lower value 1.01 | locus YOR080W, strain dia2, stronger effect = lower value 0.997 | locus YOR083W, strain WHI5, stronger effect = lower value 1.01 | locus YOR106W, strain vam3, stronger effect = lower value 1 | locus YOR136W, strain idh2, stronger effect = lower value 1.03 | locus YOR144C, strain elg1, stronger effect = lower value 1.01 | locus YOR184W, strain ser1, stronger effect = lower value 1.01 | locus YOR231W, strain MKK1, stronger effect = lower value 1.02 | locus YOR265W, strain rbl2, stronger effect = lower value 0.99 | locus YOR270C, strain vph1, stronger effect = lower value 0.948 | locus YOR290C, strain snf2, stronger effect = lower value 1.01 | locus YOR316C, strain cot1, stronger effect = lower value 1.01 | locus YPL051W, strain arl3, stronger effect = lower value 1.01 | locus YPL078C, strain atp4, stronger effect = lower value 1.01 | locus YPL106C, strain sse1, stronger effect = lower value 1.01 | locus YPL240C, strain hsp82, stronger effect = lower value 1.02 | locus YPL256C, strain CLN2, stronger effect = lower value 1.01 | locus YPR119W, strain clb2, stronger effect = lower value 1.01 | locus YPR141C, strain kar3, stronger effect = lower value 1.01 | locus YPR163C, strain tif3, stronger effect = lower value 1.01 | locus YPR167C, strain met16, stronger effect = lower value 1.01 | strain wtn01, stronger effect = lower value 1.02
